Test results as given in PubChem BioAssay (Tox21).
Results filed as inconclusive are left out. A call without a number means that no potency is given here. Values without a mark were called inactive. The source made the active and inactive calls. Unless noted, calls follow the shape of the dose curve; as a rule, active = well fitted curve in the direction sought with a large enough effect in the repeat runs; inconclusive = weak or mixed curves; inactive = no such curve, though single readings can be large; an effect the other way counts as inactive or inconclusive.

Columns and labels:
[1] = qHTS assay to identify small molecule agonists of the RXR signaling pathway - cell viability counter screen (AID 1159529); also: series mostly up to about 77 µM; nearly all actives have a fitted effect of over 50% in size
Method in brief: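 RXR-alpha-UAS-bla HEK 293T cells in medium with 2% charcoal-stripped FBS were pre-incubated 5 hr, then compound-treated 16 hr at 37 C. Viability was read by CellTiter-Glo luminescence in the same wells as the beta-lactamase assay, with tetraoctyl ammonium bromide as positive control.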

[2] = qHTS assay to identify small molecule antagonists of the retinoid acid receptor (RAR) signaling pathway - cell viability counter screen (AID 1159551); also: nearly all actives have a fitted effect of over 35% in size
Method in brief: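 C3RL4 RARE-luciferase cells, 1,000/well, incubated overnight, then dosed with compound plus 1 uM retinol (final). After 6 hr at 37 C, viability read by CellTiter-Glo ATP luminescence following 30 min at room temperature.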

[3] = qHTS assay to identify small molecule antagonists of the retinoic acid receptor (RAR) signaling pathway (AID 1159552; also: nearly all actives have a fitted effect of over 50% in size)
Method in brief: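 Retinol signaling pathway inhibitors screened in C3RL4 RARE-luciferase reporter cells seeded overnight at 37 C, then compounds added with 1 uM (final) retinol as pathway substrate. After 6 hr at 37 C, luciferase luminescence read after 30 min at room temperature.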

[4] = qHTS assay to identify small molecule agonists of the retinoic acid receptor (RAR) signaling pathway (AID 1159553); also: potency is read from the fitted curve at half-maximal effect
Method in brief: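 C3RL4 RARE-luciferase cells were seeded at 1,000/well and grown overnight at 37 C, then exposed to compounds for 6 hr at 37 C, 5% CO2. Luciferase reagent was added and luminescence was read after 30 min at room temperature.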

[5] = qHTS assay to identify small molecule antagonists of the estrogen related receptor (ERR) signaling pathway from Tox21 library - cell viability counter screen (AID 1224834); also: nearly all actives have a fitted effect of over 30% in size
Method in brief: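 ERR reporter cells, 2,000 per well, rested 6 h, then exposed to compound in DMSO for 17.5 hours at 37 C. Viability read as fluorescence after 30 min with CellTiter-Fluor.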

[6] = qHTS assay to identify small molecule agonists of the constitutive androstane receptor (CAR) signaling pathway - cell viability counter screen (AID 1224836); also: series mostly up to about 92 µM; nearly all actives have a fitted effect of over 45% in size
Method in brief: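 HepG2 cells stably carrying hCAR and a CYP2B6-2.2kb reporter; 15-concentration compounds plus PK11195 (final 0.75 uM), 23 hr at 37 C/5% CO2. Viability read by CellTiter-Fluor fluorescence.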

[7] = qHTS assay to identify small molecule antagonists of the constitutive androstane receptor (CAR) signaling pathway - cell viability counter screen (AID 1224837); also: series mostly up to about 92 µM; nearly all actives have a fitted effect of over 45% in size
Method in brief: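 HepG2 cells stably carrying hCAR and CYP2B6-2.2kb reporter, stimulated with 50 nM CITCO and compounds at 15 concentrations for 23 h at 37 C. Viability measured by CellTiter-Fluor fluorescence.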

[8] = qHTS assay to identify small molecule antagonists of the estrogen related receptor signaling pathway with the pleiotropic PPARgamma coactivator (PGC) from Tox21 10K library - cell viability counter screen (AID 1224840; active = well fitted cell-killing curve with a large enough effect in the repeat runs, not every such curve was filed as active; also: nearly all actives have a fitted effect of over 40% in size)
Method in brief: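 PGC/ERR cells (2,000/well) plated 6 h, then compound-treated for 17.5 h at 37 C. Viability measured by CellTiter-Fluor fluorescence after 30 min at 37 C, multiplexed with the pathway assay.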

[9] = target: Thyrotropin receptor (Homo sapiens) (UniProt P16473); test: qHTS assay to identify small molecule agonists of the thyroid stimulating hormone receptor (TSHR) signaling pathway (AID 1224843; calls by dose curve; also: nearly all actives have a fitted effect of over 45% in size)
Method in brief: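 HEK293 cells stably bearing the thyrotropin receptor were plated at 800 cells/well and challenged with compound (30 min, RT). Accumulated cAMP was quantified via cAMP-d2 competing for cryptate-tagged antibody.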

[10] = target: Nuclear receptor subfamily 1 group I member 3 (Homo sapiens) (UniProt Q14994); test: qHTS assay to identify small molecule antagonists of the constitutive androstane receptor (CAR) signaling pathway (AID 1224838); also: nearly all actives have a fitted effect of over 40% in size
Method in brief: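 HepG2 cells stably carrying hCAR and a CYP2B6-2.2kb luciferase reporter, seeded 4 hrs before compound (15 concentrations). Stimulated with 50 nM CITCO for 24 hr at 37 C. ONE-Glo luminescence read after 30 min at room temperature.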

[11] = target: Nuclear receptor subfamily 1 group I member 3 (Homo sapiens) (UniProt Q14994); test: qHTS assay to identify small molecule agonists of the constitutive androstane receptor (CAR) signaling pathway (AID 1224839); also: nearly all actives have a fitted effect of over 15% in size; also: potency is read from the fitted curve at half-maximal effect
Method in brief: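 HepG2 cells stably co-transfected with hCAR and a CYP2B6-2.2kb luciferase reporter; compounds at 15 concentrations with 0.75 uM PK11195 present. After 24 hr at 37 C, luciferase read by ONE-Glo luminescence.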

[12] = target: Luciferin 4-monooxygenase (Photinus pyralis) (UniProt P08659); test: qHTS assay to identify small molecule inhibitors of firefly luciferase (AID 1224835); also: nearly all actives have a fitted effect of over 25% in size; also: potency is read from the fitted curve at half-maximal effect
Method in brief: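 Inhibition of purified Photinus luciferase is measured by luminescence. Substrate levels (D-luciferin, ATP) sit at their KM values. Each compound is tested in a concentration series.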

[13] = qHTS assay to identify small molecule antagonists of the estrogen related receptor signaling pathway with the pleiotropic PPARgamma coactivator (PGC) from Tox21 10K library (AID 1224841; call rule not given here; also: series mostly up to about 92 µM; actives are mostly falling curves and most rising ones were filed inactive; nearly all actives have a fitted effect of over 50% in size)
Method in brief: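 PGC/ERR cell line, 2,000 cells/well, pre-incubated 6 hours at 37 C, then exposed to compounds for 18 hours at 37 C; luciferase read with One-Glo luminescence after 30 min at room temperature.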

[14] = qHTS assay to identify small molecule agonists of the estrogen related receptor signaling pathway with the pleiotropic PPARgamma coactivator (PGC) from Tox21 10K library (AID 1224842); also: nearly all actives have a fitted effect of over 15% in size
Method in brief: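 Luminescence from One-Glo (30 min, room temperature) measured after PGC/ERR cells had 18 h at 37 C with pinned compound (23 nL in DMSO). Cells had been seeded at 2,000 per well and pre-incubated 6 h.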

[15] = qHTS assay to identify small molecule antagonists of the estrogen related receptor (ERR) signaling pathway - cell viability counter screen (AID 1224818); also: series mostly up to about 46 µM
Method in brief: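 ERR cells, 2,000 per well, compound added after 6 h and incubated 17.5 h at 37 C. Viability read by CellTiter-Fluor fluorescence after a further 30 min at 37 C.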

[16] = qHTS assay to identify small molecule antagonists of the estrogen related receptor (ERR) signaling pathway (AID 1224819;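 also: luminescence from an ERR-driven luciferase reporter measured with One-Glo reagent; series mostly up to about 46 µM; nearly all actives have a fitted effect of over 50% in size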)
Method in brief: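 ERR reporter cell line (NTP) plated at 2,000 cells/well, settled 6 h at 37C/5% CO2, then exposed to LOPAC compounds for 18 h at 37C. One-Glo luciferase luminescence read after 30 min at room temperature.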

[17] = qHTS assay to identify small molecule agonists of the estrogen related receptor (ERR) signaling pathway (AID 1224820)
Method in brief: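 ERR reporter cells (NTP line) plated 2,000/well, incubated 6 h at 37 C/5% CO2, then pinned with compounds in DMSO and held 18 h at 37 C. One-Glo added; luminescence read after 30 min at room temperature.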

[18] = system: estrogen-related receptor alpha (ERRalpha) with PGC-1alpha coactivator, human; test: qHTS assay to identify small molecule antagonists of the estrogen related receptor signaling pathway with the pleiotropic PPARgamma coactivator (PGC) (AID 1224821; calls by dose curve)
Method in brief: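 Cells engineered for PGC/ERR signalling (line from NTP) were plated 6 h at 37 C/5% CO2, then exposed to DMSO-dissolved compound for 18 h at 37 C. Luciferase activity was read by One-Glo luminescence after 30 min at room temperature.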

[19] = qHTS assay to identify small molecule antagonists of the estrogen related receptor signaling pathway with the pleiotropic PPARgamma coactivator (PGC) cell viability counter screen (AID 1224822; also: series mostly up to about 46 µM)
Method in brief: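 PGC/ERR cells rested 6 h, then compound-treated 17.5 h at 37 C. CellTiter-Fluor added for 30 min at 37 C, viability measured by fluorescence intensity.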

Nuclear receptor subfamily 1 group I member 3 (Homo sapiens), sequence (Q14994 whole entry, looked up): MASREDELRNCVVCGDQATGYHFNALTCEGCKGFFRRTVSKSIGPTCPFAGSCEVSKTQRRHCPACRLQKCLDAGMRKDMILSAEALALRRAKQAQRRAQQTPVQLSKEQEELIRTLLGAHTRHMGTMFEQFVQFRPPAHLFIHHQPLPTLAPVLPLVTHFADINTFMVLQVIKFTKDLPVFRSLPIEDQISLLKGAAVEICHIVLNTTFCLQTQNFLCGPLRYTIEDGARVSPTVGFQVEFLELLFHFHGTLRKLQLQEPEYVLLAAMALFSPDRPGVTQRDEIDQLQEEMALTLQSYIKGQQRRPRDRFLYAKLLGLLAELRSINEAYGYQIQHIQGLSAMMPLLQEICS
Thyrotropin receptor (Homo sapiens), sequence (P16473 whole entry, looked up): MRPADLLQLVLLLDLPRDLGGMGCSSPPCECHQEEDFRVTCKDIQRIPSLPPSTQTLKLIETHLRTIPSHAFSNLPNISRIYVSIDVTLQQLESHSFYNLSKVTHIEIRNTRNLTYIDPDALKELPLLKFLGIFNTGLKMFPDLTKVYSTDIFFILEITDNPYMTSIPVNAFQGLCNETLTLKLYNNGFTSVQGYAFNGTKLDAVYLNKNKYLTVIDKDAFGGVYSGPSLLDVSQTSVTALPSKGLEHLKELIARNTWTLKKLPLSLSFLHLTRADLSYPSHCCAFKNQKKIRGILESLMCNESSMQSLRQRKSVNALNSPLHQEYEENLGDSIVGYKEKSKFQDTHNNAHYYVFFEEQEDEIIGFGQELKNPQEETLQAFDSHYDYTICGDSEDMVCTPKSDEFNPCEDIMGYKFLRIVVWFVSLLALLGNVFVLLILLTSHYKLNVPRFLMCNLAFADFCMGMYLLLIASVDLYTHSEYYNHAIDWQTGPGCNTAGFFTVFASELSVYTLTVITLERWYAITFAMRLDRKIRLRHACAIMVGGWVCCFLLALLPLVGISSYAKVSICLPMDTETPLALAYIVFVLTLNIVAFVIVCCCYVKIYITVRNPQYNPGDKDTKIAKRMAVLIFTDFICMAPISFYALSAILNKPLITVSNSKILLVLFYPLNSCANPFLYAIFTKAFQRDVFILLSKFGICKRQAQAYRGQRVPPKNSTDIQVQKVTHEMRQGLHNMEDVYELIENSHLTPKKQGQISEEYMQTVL
Luciferin 4-monooxygenase (Photinus pyralis), sequence (P08659 whole entry, looked up): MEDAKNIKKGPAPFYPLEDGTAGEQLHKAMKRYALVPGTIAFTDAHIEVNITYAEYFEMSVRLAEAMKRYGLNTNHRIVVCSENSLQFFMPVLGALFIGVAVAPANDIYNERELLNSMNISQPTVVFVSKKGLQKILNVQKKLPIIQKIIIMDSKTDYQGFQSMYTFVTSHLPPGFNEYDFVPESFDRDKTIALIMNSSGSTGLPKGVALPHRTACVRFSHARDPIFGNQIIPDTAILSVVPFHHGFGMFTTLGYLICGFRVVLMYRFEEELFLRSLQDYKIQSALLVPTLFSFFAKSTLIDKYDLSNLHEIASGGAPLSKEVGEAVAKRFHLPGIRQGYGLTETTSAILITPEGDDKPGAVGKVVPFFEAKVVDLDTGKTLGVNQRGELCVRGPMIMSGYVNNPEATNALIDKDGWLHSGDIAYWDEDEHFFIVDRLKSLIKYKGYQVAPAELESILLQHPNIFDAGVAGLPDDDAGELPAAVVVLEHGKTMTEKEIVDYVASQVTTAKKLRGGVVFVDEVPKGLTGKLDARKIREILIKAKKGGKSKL

| SMILES | outcome [1] | outcome [2] | outcome [3] | Potency [4] | Potency [5] | Potency [6] | Potency [7] | outcome [8] | Potency [9] | outcome [10] | Potency [11] | Potency [12] | Potency [13] | outcome [14] | outcome [15] | outcome [16] | outcome [17] | outcome [18] | outcome [19] |
| --- | --- | --- | --- | --- | --- | --- | --- | --- | --- | --- | --- | --- | --- | --- | --- | --- | --- | --- | --- |
| CCCCCCOc1ccccc1C(N)=O | inactive | inactive | inactive | 13.3 µM (active) | inactive | inactive | inactive | inactive | inactive |  |  |  |  |  |  |  |  |  |  |
| NNc1nnc(NN)c2ccccc12 | inactive |  | inactive |  | inactive |  | inactive | inactive | inactive | inactive | inactive |  |  |  |  |  |  |  |  |
| COP(=O)(OC)OC(c1ccc(Cl)cc1)P(=O)(OC)OC (stereo not drawn) | inactive | inactive | inactive |  | inactive | inactive | inactive | inactive | inactive | inactive |  | inactive | inactive | inactive |  |  |  |  |  |
| CC(=O)Nc1ccc(S(=O)(=O)Cl)cc1 | inactive | inactive |  |  | inactive | inactive | inactive | inactive |  | inactive | inactive | inactive |  | inactive |  |  |  |  |  |
| CC(=O)c1ccc2c(c1)Cc1ccccc1-2 | inactive | inactive | inactive |  | inactive | inactive | inactive | inactive |  | inactive | 54.5 µM (active) | 25.2 µM (active) |  |  |  |  |  |  |  |
| CO[C@@H]1[C@@H](OC(N)=O)[C@@H](O)[C@H](Oc2ccc3c(O)c(NC(=O)c4ccc(O)c(CC=C(C)C)c4)c(=O)oc3c2C)OC1(C)C | inactive |  |  |  | inactive | inactive | inactive | inactive | inactive | inactive | inactive |  | inactive | inactive |  |  |  |  |  |
| NCCS | inactive | inactive |  |  | inactive | inactive | inactive | inactive |  |  |  | inactive | inactive | inactive | inactive | inactive | inactive | inactive | inactive |
| Cc1cccc(C)c1OCC(C)N (stereo not drawn) | inactive | inactive |  |  | inactive | inactive | inactive | inactive | inactive | inactive | inactive | inactive | inactive | inactive | inactive | inactive | inactive | inactive | inactive |
| O=S(=O)(O)c1ccc2cc(O)c(S(=O)(=O)O)cc2c1 | inactive | inactive | inactive |  | inactive |  | inactive | inactive | inactive | inactive | inactive |  |  |  |  |  |  |  |  |
| C=CC(OCC)OCC | inactive | inactive | inactive |  |  |  | inactive | inactive |  | inactive | inactive |  |  |  |  |  |  |  |  |
| Nc1nnc(-c2cccc(Cl)c2Cl)c(N)n1 | inactive | inactive |  |  | inactive |  | inactive | inactive | inactive |  |  | inactive |  |  | inactive |  |  |  | inactive |
| CCOC(=O)/C=C/c1ccccc1 | inactive | inactive | inactive |  | inactive |  | inactive | inactive | inactive | inactive | inactive |  |  |  |  |  |  |  |  |
| CNC(=O)[C@H]1O[C@@H](n2cnc3c(NCc4cc(Cl)ccc4OCc4cc(C)no4)ncnc32)[C@H](O)[C@@H]1N | inactive |  |  |  | inactive | inactive | inactive | inactive | inactive | inactive | inactive | inactive | inactive | inactive |  |  |  |  |  |
| C[C@@H](O)[C@H]1C(=O)N2C(C(=O)O)=C(SCCN=CN)C[C@H]12 | inactive | inactive |  |  |  |  | inactive | inactive | inactive | inactive | inactive | inactive | inactive | inactive | inactive | inactive | inactive | inactive | inactive |
| CCOC(=O)CC(=O)c1ccccc1 | inactive | inactive | inactive |  | inactive | inactive | inactive | inactive | inactive | inactive | inactive | inactive |  |  |  |  |  |  |  |
| C=COCCOCCOCCOC=C | inactive | inactive |  |  | inactive | inactive | inactive | inactive | inactive | inactive | inactive | inactive |  |  |  |  |  |  |  |
| CC(=O)c1sc(C)nc1C | inactive | inactive |  |  | inactive | inactive | inactive | inactive | inactive | inactive | inactive | inactive | inactive | inactive |  |  |  |  |  |
